Records with an inconclusive call do not appear. Values without a mark were called inactive. Calls of active or inactive are those of the source. Calls come from the whole dose curve; as a rule, active = well fitted inhibition curve with a large enough effect; inconclusive = small, poorly fitted or top-dose-only effect; inactive = no such curve, though single readings can be large or run the other way.
% is set by controls: 0 for no effect and ±100 for the full control effect; potency is the fitted concentration of half-maximal effect.

The test is described as follows: qHTS to identify inhibitors of the type 1 interferon - major histocompatibility complex class I in skeletal muscle: Secondary screen by immunofluorescence.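 For activity change, negative = inhibition: digitonin at 100 µM served as the cytotoxic control.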 Note: nearly all actives have a fitted effect of over 70% in size. The conditions noted are these: C25cl48 myoblasts, IFN-b induced HLA-ABC immunofluorescence, 24 h, Viability; series mostly up to 49.8 µM; activity change, negative = inhibition: at the top concentration. An outline of the steps:
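HLA-ABC immunofluorescence, with nuclear and cell-body stains, was quantified by laser scanning cytometry. Read-out followed 24 h of IFN-beta (4.0 ng/ml) stimulation of C25cl48 human myoblasts with compounds titrated 1:3 over 11 points from 50 uM, with ruxolitinib as inhibitor control.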
For the compound `CC(C)C[C@H](NC(=O)CNC(=O)c1cc(Cl)ccc1Cl)B1OC(=O)CC(CC(=O)O)(C(=O)O)O1` (stereo partly specified), the “activity change, negative = inhibition” value was -1.81%.

Regarding `CO[C@H]1C(=O)[C@]2(C)[C@@H](OC)C[C@H]3OC[C@@]3(OC(C)=O)[C@H]2[C@H](OC(=O)c2ccccc2)[C@]2(O)C[C@H](OC(=O)[C@H](O)[C@@H](NC(=O)OC(C)(C)C)c3ccccc3)C(C)=C1C2(C)C`, the “activity change, negative = inhibition” value was 0.182%.

For the compound `O=[N+]([O-])c1ccc2c(c1)S(=O)(=O)C=C2`, the Potency is 5.14 µM (active).

For `COc1cccc2c1C(=O)c1c(O)c3c(c(O)c1C2=O)C[C@@](O)(C(=O)CO)C[C@@H]3O[C@H]1C[C@H](N)[C@H](OC2CCCCO2)[C@H](C)O1` (stereo partly specified), the “activity change, negative = inhibition” value is 4.58%.

As to `CC1(C)CC(=O)c2c(C(F)(F)F)nn(-c3ccc(C(N)=O)c(NC4CCC(OC(=O)CN)CC4)c3)c2C1` (stereo unspecified), the “activity change, negative = inhibition” value is 1.4%.

In the case of `CC[C@@]1(O)C(=O)OCc2c1cc1n(c2=O)Cc2c-1nc1cc(F)c(C)c3c1c2[C@@H](N)CC3`, the “activity change, negative = inhibition” value was 21.5%.

As to `CCc1c2c(nc3ccc(O)cc13)-c1cc3c(c(=O)n1C2)COC(=O)[C@]3(O)CC`, the “activity change, negative = inhibition” value was 14.7%.

As for `Cc1sc2c(c1C)C(c1ccc(Cl)cc1)=N[C@@H](CC(=O)Nc1ccc(OCCOCCOCCOCCNc3cccc4c3C(=O)N(C3CCC(=O)NC3=O)C4=O)cc1)c1nnc(C)n1-2` (stereo partly specified), the “activity change, negative = inhibition” value is 22.8%.

Turning to `CN1CC[C@H](c2c(O)cc(O)c3c(=O)cc(-c4ccccc4Cl)oc23)[C@H](O)C1`, the “activity change, negative = inhibition” value was -1.82%.

For the compound `O=C(Nc1cn[nH]c1-c1nc2ccc(CN3CCOCC3)cc2[nH]1)NC1CC1`, the “activity change, negative = inhibition” value is -21.8%.

Regarding `COc1cccc2c1C(=O)c1c(O)c3c(c(O)c1C2=O)C[C@@](O)(C(=O)CO)C[C@@H]3O[C@H]1C[C@H](N)[C@H](O)[C@H](C)O1`, the “activity change, negative = inhibition” value was 2.3%.

Turning to `COc1nnc2ccc(N3CCC(c4ccc(OCCN5CCN(C)C(=O)[C@H]5C)cc4)CC3)nn12`, the “activity change, negative = inhibition” value was 18.2%.

With `CCNC(=O)c1noc(-c2cc(C(C)C)c(O)cc2O)c1-c1ccc(CN2CCOCC2)cc1`, the “activity change, negative = inhibition” value is 23.3%.

On to `O=C1CN2Cc3c(ccc(Cl)c3Cl)N=C2N1`, for which the “activity change, negative = inhibition” value was 0%.

Turning to `COc1ccc(F)c(F)c1C(=O)c1cnc(NC2CCN(S(C)(=O)=O)CC2)nc1N`, the “activity change, negative = inhibition” value was 1.88%.

In the case of `CCOc1cc2ncc(C#N)c(Nc3ccc(F)c(Cl)c3)c2cc1NC(=O)/C=C/CN(C)C`, the Potency is 16.2 µM (active).

Turning to `O=C1NCCc2[nH]c(-c3ccncc3)cc21`, the “activity change, negative = inhibition” value was -11.3%.

With `COc1ccc(CNc2nc(N(CCO)CCO)nc3c2ncn3C(C)C)cc1`, the “activity change, negative = inhibition” value was -27.7%.

As for `CNC(=O)c1cc(Oc2ccc(NC(=O)Nc3cc(C(C)(C)C)nn3-c3ccc4ncccc4c3)c(F)c2)ccn1`, the “activity change, negative = inhibition” value was -10.6%.

For `C[C@H](Nc1ncnc2nc[nH]c12)c1cc2cccc(Cl)c2c(=O)n1-c1ccccc1`, the “activity change, negative = inhibition” value is -1.87%.

On to `Cc1cc(-n2c(=O)ccc3cnc4[nH]ccc4c32)ccc1F`, for which the “activity change, negative = inhibition” value was -7.36%.

As to `O=C(Nc1nc2cccc(-c3ccc(CN4CCS(=O)(=O)CC4)cc3)n2n1)C1CC1`, the “activity change, negative = inhibition” value is -6.56%.

Turning to `CC(C)(C)c1ccc(S(=O)(=O)/C=C/C#N)cc1`, the Potency is 3.24 µM (active).

As to `Cn1ncc2cc(-c3cnc(N)c(Cl)c3N3CCC4(CCNC4=O)CC3)ccc21`, the “activity change, negative = inhibition” value is -17.9%.

As to `Cc1ccc(NC(=O)NCc2ccc3c(c2)CN(C2CCC(=O)NC2=O)C3=O)cc1Cl` (stereo unspecified), the “activity change, negative = inhibition” value is 9.81%.

For the compound `O=C(/C=C/c1ccc(CN(CCO)CCc2c[nH]c3ccccc23)cc1)NO`, the “activity change, negative = inhibition” value is -3.46%.

With `Cc1ccc2nc(NCCN)c3ncc(C)n3c2c1`, the “activity change, negative = inhibition” value was 9.24%.

Consider `C[C@]12C=CC(=O)C=C1CC[C@H]1[C@@H]3C[C@@H](O)[C@](O)(C(=O)CO)[C@@]3(C)C[C@H](O)[C@@]12F`, for which the “activity change, negative = inhibition” value was 6.5%.

Consider `CC(=O)Oc1ccc(C2(c3ccc(OC(C)=O)cc3)C(=O)Nc3ccccc32)cc1`, for which the “activity change, negative = inhibition” value is 12.6%.

`CN(Cc1ccc(/C=C/C(=O)NO)cc1)CC12CC3CC(CC(C3)C1)C2`: the “activity change, negative = inhibition” value is -7.65%.

Turning to `COc1ccc(-c2nc(N3CCOCC3)c3sc(CN(C)c4ncc(C(=O)NO)cn4)cc3n2)cn1`, the “activity change, negative = inhibition” value is -4.79%.

For the compound `CC(C)(C)CC(=O)OCC(=O)[C@@]1(O)CC[C@H]2[C@@H]3CCC4=CC(=O)C=C[C@]4(C)[C@H]3[C@@H](O)C[C@@]21C`, the “activity change, negative = inhibition” value is -16.5%.

Take `Fc1ccc(CNc2ncnc3ccc(F)cc23)cc1`: the “activity change, negative = inhibition” value was 8.45%.

With `O=C(NC1CCNCC1)c1[nH]ncc1NC(=O)c1c(Cl)cccc1Cl`, the “activity change, negative = inhibition” value was 8.03%.

Consider `COc1cccc2nc(-c3cccs3)nc(NN3C(=O)C=C(C)C3=O)c12`, for which the Potency is 16.2 µM (active).

As for `Cc1nc(Nc2n[nH]c3c2CN(C(=O)N[C@H](CN(C)C)c2ccccc2)C3(C)C)c2sccc2n1`, the “activity change, negative = inhibition” value is -3.25%.

(Values after PubChem BioAssay AID1347414 (National Center for Advancing Translational Sciences (NCATS), 2020).)
